Reference: PubChem BioAssay
The source made the active and inactive calls.

Legend:
[1] = binders of probe aFSTL3 on microarray, primary screen, stem cell growth factor project, biochemical, small-molecule microarray, fluorescence 635/667 (AID 1064); conditions: higher = more signal;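 also: measures binding of the biotinylated anti-FSTL3 antibody to printed compounds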
[2] = binders from COS7 lysate, DM2A8 probe, primary screen, torsin A project, cell lysate, small-molecule microarray, fluorescence 635/667 (AID 1065); conditions: higher = more signal, COS7 lysate expressing mutant human TOR1A
[3] = binders of probe aFGF2 on microarray, primary screen, stem cell growth factor project, biochemical, small-molecule microarray, fluorescence 635/667 (AID 1067); conditions: higher = more signal;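 also: measures binding of biotinylated aFGF2 protein to printed compounds on slides; z-score merges feature fluorescence and signal-to-noise across triplicate slides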
[4] = binders of probe aFGF10 on microarray, primary screen, stem cell growth factor project, biochemical, small-molecule microarray, fluorescence 635/667 (AID 1071); conditions: higher = more signal;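 also: score merges 667 nm spot intensity and signal to noise from triplicate slides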
[5] = biological target: Neurogenic locus notch homolog protein 2 (Homo sapiens) (UniProt Q04721); assay: Notch2 binders on small-molecule microarrays, primary screen, biochemical, small-molecule microarray, 635 nm fluorescence, stem cell growth factors (AID 1073); conditions: Notch2 binding, higher = more signal
[6] = biological target: Pro-neuregulin-1, membrane-bound isoform (Homo sapiens) (UniProt Q02297); assay: NRG1 binders on small-molecule microarrays, primary screen, psychiatric disease protein project, biochemical, small-molecule microarray, fluorescence 635/667 (AID 1075); conditions: NRG1 binding, 635 nm fluorescence, higher = more signal;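 also: score combines 667 nm spot fluorescence with signal to noise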
[7] = test system: Neuregulin-1 EGF-like domain; assay: binders of neuregulin-1 EGF-like domain, primary screen, biochemical, small-molecule microarray, 635 nm fluorescence (AID 1081); conditions: small-molecule microarray binding, higher = more signal;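 also: binding of the protein to compounds printed on small-molecule microarray slides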
[8] = FRG1 promoter luciferase signal modulators, primary screen, FRG1 inhibition for FSHD, cell-based, C2C12 myotubes, firefly/Renilla luciferase, luminescence (AID 1084); conditions: higher = more signal, called active from +8 up or from −8 down
[9] = binders of probe aFST on microarray, primary screen, stem cell growth factor project, biochemical, small-molecule microarray, fluorescence 635/667 (AID 1086); conditions: higher = more signal;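 also: score merges 667 nm fluorescence with signal-to-noise of each printed compound spot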
[10] = binders of probe aHhip on microarray, primary screen, stem cell growth factor project, biochemical, small-molecule microarray, fluorescence 635/667 (AID 1087); conditions: higher = more signal;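 also: score merges spot fluorescence at 667nm with spot signal to noise ratio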
[11] = test system: PRMT1 (protein arginine N-methyltransferase 1); assay: PRMT1 binders on small-molecule microarrays, primary screen, biochemical, small-molecule microarray, 635 nm fluorescence (AID 1088); conditions: small-molecule microarray binding, higher = more signal;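 also: binding of Prmt1 protein to compounds spotted on small-molecule microarray slides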
[12] = yeast growth modulation, basal conditions, primary screen, YJM789 clinical isolate, OD600, 24 h (AID 1089);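 also: growth of clinical yeast isolate S. cerevisiae YJM 789 seeded 1000 cells per well; test concentration not given here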; conditions: S. cerevisiae YJM789 growth, higher = more signal, called active from +8 up or from −8 down
[13] = fission yeast growth modulation, primary screen, strain 972, OD600, 24 h, no modulator (AID 1090);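 also: basal condition with compound alone and no growth modifier present; test concentration not given here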; conditions: S. pombe 972 growth, higher = more signal, called active from +8 up or from −8 down
[14] = S. cerevisiae growth modulation with rapamycin, primary screen, strain BY4716, OD600, 96 h (AID 1091); conditions: higher = more signal, called active from +8 up or from −8 down; also: test concentration not given here
[15] = biological target: Torsin-1A-interacting protein 2 (Homo sapiens) (UniProt Q8NFQ8); assay: LULL1 binders on small-molecule microarray, primary screen, cell lysate, human LULL1 lysate, 635/667 nm fluorescence (AID 1092); conditions: hLULL1 lysate binding, 635 nm fluorescence, higher = more signal;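 also: probe is lysate of COS7 cells overexpressing human LULL1; score merges per-feature 667 nm fluorescence with signal-to-noise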
[16] = E. coli growth modulation, two-sided OD650, primary screen, E. coli filamentation project, strain DRC41, 24 h (AID 1093); conditions: OD650, 24 h, higher = more signal, called active from +8 up or from −8 down;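 also: MC1000 strain lacking acrAB efflux and sulA so SOS filamentation is blocked; test concentration not given here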
[17] = small-molecule microarray binders of probe aLefty2, primary screen, biochemical, biotinylated probe, 635/667 nm fluorescence (AID 1094); conditions: higher = more signal;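 also: score merges spot fluorescence near 667 nm with spot signal-to-noise ratio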
[18] = test system: Noggin (protein binding on small-molecule microarray); assay: Noggin binders on small-molecule microarray, primary screen, biochemical, 635/667 nm fluorescence (AID 1095); conditions: 635 nm fluorescence, higher = more signal;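 also: score merges 667 nm feature fluorescence with signal to noise over triplicate slides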
[19] = biological target: Neurogenic locus notch homolog protein 3 (Homo sapiens) (UniProt Q9UM47); assay: NOTCH3 binders on small-molecule microarray, primary screen, biochemical, 635/667 nm fluorescence (AID 1096); conditions: NOTCH3 binding, 635 nm fluorescence, higher = more signal
[20] = small-molecule microarray binders of probe aEGFR, primary screen, biochemical, biotinylated probe, 635/667 nm fluorescence (AID 1097); conditions: higher = more signal;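 also: probe is a biotinylated anti-EGFR antibody binding compounds printed on slides; score combines fluorescence near 667 nm and signal to noise of each spot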

Chain of Neurogenic locus notch homolog protein 3 (Homo sapiens) (Q9UM47 whole entry, looked up): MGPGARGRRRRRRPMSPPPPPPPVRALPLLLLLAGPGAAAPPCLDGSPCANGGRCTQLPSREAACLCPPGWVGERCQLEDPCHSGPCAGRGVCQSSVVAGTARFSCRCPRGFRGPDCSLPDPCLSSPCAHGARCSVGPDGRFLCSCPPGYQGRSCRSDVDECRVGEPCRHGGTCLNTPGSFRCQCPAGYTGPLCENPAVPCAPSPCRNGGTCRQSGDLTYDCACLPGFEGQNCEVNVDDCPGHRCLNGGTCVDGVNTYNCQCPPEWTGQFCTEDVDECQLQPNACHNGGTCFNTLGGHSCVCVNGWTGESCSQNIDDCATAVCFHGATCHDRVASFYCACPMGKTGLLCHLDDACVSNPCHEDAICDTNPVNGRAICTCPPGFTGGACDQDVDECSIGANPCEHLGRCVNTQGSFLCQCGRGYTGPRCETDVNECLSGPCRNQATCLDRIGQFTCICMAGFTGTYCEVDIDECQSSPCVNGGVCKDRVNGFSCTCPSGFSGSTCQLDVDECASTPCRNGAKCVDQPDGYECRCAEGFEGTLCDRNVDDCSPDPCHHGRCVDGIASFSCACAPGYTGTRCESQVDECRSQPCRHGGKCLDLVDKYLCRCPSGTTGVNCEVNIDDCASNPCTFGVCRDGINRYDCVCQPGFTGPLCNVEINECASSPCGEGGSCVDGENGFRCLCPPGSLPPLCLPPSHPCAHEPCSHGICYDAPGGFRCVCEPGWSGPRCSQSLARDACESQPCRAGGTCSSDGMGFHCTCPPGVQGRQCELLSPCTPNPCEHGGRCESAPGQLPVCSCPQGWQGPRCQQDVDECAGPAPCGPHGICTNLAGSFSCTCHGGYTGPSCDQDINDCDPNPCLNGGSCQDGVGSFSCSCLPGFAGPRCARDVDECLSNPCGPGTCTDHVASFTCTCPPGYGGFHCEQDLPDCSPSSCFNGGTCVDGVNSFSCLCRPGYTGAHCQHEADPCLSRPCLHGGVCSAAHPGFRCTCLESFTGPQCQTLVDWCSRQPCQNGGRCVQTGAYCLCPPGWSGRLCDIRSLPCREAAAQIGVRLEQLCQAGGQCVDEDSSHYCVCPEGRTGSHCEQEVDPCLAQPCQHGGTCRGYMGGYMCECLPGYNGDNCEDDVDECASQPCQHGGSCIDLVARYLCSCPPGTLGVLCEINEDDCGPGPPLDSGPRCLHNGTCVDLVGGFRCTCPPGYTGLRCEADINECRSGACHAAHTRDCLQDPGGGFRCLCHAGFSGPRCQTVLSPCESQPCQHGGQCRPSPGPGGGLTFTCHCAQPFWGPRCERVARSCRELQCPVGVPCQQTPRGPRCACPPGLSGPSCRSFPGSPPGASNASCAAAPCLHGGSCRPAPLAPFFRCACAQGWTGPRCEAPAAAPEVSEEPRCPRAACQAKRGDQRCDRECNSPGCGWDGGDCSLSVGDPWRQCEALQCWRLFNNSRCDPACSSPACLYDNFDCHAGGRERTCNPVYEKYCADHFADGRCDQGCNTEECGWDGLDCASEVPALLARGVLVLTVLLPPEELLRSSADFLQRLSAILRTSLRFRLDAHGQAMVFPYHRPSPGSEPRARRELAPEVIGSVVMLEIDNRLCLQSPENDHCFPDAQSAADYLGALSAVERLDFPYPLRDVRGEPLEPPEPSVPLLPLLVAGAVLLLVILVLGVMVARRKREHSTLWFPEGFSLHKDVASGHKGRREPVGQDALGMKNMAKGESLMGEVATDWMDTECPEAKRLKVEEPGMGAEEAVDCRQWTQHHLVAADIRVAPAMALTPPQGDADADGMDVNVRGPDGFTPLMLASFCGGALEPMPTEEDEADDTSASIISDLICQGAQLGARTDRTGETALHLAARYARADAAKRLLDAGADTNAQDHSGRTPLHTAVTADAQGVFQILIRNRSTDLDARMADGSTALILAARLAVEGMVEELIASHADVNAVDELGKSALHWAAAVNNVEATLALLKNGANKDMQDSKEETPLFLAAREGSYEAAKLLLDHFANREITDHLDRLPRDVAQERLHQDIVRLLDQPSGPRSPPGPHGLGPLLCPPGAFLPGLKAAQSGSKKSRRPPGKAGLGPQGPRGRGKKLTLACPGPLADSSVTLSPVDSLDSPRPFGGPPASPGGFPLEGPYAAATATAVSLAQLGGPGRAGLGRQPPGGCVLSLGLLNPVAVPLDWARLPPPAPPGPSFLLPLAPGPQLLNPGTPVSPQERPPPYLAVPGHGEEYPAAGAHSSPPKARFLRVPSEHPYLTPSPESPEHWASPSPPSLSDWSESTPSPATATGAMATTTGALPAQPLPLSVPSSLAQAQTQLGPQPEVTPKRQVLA
Chain of Pro-neuregulin-1, membrane-bound isoform (Homo sapiens) (Q02297 whole entry, looked up, the tested form may be a part, canonical isoform): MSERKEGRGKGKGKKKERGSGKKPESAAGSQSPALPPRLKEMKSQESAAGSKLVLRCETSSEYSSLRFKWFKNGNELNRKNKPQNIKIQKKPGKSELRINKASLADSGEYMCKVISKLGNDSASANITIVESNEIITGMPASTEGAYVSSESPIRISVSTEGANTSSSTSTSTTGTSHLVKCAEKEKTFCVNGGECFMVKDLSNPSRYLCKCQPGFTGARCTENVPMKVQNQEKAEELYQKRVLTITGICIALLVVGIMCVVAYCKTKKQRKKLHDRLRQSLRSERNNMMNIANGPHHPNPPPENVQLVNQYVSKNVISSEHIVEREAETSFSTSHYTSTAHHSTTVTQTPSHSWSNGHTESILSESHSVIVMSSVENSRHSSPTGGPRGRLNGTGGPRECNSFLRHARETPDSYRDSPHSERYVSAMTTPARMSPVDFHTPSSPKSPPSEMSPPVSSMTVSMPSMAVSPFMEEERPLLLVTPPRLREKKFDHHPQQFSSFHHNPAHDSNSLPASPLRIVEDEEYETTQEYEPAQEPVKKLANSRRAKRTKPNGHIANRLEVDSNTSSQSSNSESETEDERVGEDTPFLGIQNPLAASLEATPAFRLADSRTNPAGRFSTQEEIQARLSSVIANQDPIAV
Chain of Torsin-1A-interacting protein 2 (Homo sapiens) (Q8NFQ8 whole entry, looked up): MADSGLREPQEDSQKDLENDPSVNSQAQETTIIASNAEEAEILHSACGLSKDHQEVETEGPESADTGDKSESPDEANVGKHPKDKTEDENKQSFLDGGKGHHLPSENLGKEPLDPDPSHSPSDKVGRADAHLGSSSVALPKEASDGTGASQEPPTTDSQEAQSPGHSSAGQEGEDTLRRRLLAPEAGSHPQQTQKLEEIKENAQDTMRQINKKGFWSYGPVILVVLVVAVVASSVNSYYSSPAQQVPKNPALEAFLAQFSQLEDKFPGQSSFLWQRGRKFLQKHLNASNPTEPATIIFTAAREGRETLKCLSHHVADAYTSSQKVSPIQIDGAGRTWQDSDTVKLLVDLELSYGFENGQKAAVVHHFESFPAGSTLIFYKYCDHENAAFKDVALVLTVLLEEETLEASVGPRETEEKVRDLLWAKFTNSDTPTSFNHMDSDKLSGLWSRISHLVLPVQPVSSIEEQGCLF

SMILES	composite z-score [1]	composite z-score [2]	composite z-score [3]	composite z-score [4]	composite z-score [5]	composite z-score [6]	composite z-score [7]	z-score [8]	composite z-score [9]	composite z-score [10]	composite z-score [11]	z-score [12]	z-score [13]	z-score [14]	composite z-score [15]	z-score [16]	composite z-score [17]	composite z-score [18]	composite z-score [19]	composite z-score [20]
CC(=O)NCCCC[C@@H]1NC(=O)[C@@H]2C[C@H](C(=O)NCCCCCCN(C)C)[C@H](c3ccc(O)cc3)N2C1=O	-0.438	1.71	0.0513	1.19	0.734	1.56	1.51	4.01 (inactive)	0.541	0.797	1.54	0.146 (inactive)	-0.542 (inactive)	0.905 (inactive)	2.4	1.02 (inactive)	0.691	1.61	1.08	0.177
CC(C)(C)OC(=O)CC[C@]1(C(=O)NCCN2CCOCC2)N=C(c2ccc(OCCCO)cc2)O[C@H]1c1ccccc1CN=[N+]=[N-]	0.182	1.16	0.0402	0.07	1.24	1.73	1.42	2.72 (inactive)	0.278	-0.0672	0.82	-1.29 (inactive)	-0.981 (inactive)	-1.35 (inactive)	3.06	1.71 (inactive)	-0.0384	-0.541	0.343	0.0074
C#CCCCON=C1C[C@@H](O)[C@@H](O)[C@@H]2[C@@H]3C(=O)N(Cc4ccc5c(c4)OCO5)C(=O)[C@@H]3CC[C@H]12	-0.264	0.933	-0.0533	0.716	0.624	0.662	0.695	0.523 (inactive)	-0.0042	-0.342	1.01	-0.216 (inactive)	0.518 (inactive)	-0.257 (inactive)	2.79	0.523 (inactive)	-0.0835	1.66	0.513	-0.02
COC(=O)C(CC#Cc1ccc2c(c1)[C@]1(C(=O)N2)[C@H](C(=O)N2CCCCCCC2)[C@H]2C(=O)O[C@H](c3ccccc3)[C@H](c3ccccc3)N2[C@@H]1c1ccc(O)cc1)C(=O)OC	0.565	-1.17	-0.167	-0.542	-1.07	-0.712	-0.466	1.65 (inactive)	-0.137	-0.306	-1.19	-0.428 (inactive)	0.0597 (inactive)	0.702 (inactive)	-0.573	0.904 (inactive)	-0.294	-0.805	-0.909	-0.221
C[N+](C)(C)CCCCNC(=O)[C@H]1C[C@H]2C(=O)NCC(=O)N2[C@H]1c1cccc(OCCO)c1	-0.514	2.35	-0.0375	1.15	0.0841	0.309	1.43	1.73 (inactive)	0.533	0.245	1.54	-0.138 (inactive)	0.0073 (inactive)	-1.66 (inactive)	0.57	-0.271 (inactive)	-0.0463	1.91	1.05	0.0717
COCCOC(=O)N1C(=O)[C@@]2(c3cc(C#CC4=CCCCC4)ccc31)[C@H](C(=O)NC[C@H](O)c1ccccc1)[C@H]1C(=O)O[C@H](c3ccccc3)[C@H](c3ccccc3)N1[C@@H]2c1ccccc1OCCO	0.462	0.333	0.126	0.467	1.15	0.616	1.09	-0.0011 (inactive)	0.881	0.259	1.56	2.24 (inactive)	1.79 (inactive)	4.71 (inactive)	1.91	-0.0963 (inactive)	0.306	1.13	1.07	-0.0316
COCCOC(=O)N1C(=O)[C@@]2(c3cc(C#CC4(O)CCCCCC4)ccc31)[C@H](C(=O)N1CCCCCCC1)[C@H]1C(=O)O[C@H](c3ccccc3)[C@H](c3ccccc3)N1[C@@H]2c1ccc(O)cc1	3.29	0.536	0.416	0.345	0.899	0.768	1.2	-0.492 (inactive)	2.81	1.11	1.56	-0.971 (inactive)	-1.1 (inactive)	0.772 (inactive)	2.86	2.34 (inactive)	0.873	0.906	0.995	0.67
CO[C@H]1O[C@H](CO)[C@@H](OC(=O)CCc2ccccc2)[C@@H]2OC(=O)[C@H](Cc3cccc(Br)c3)C/C=C/C[C@@H](Cc3cccc(Br)c3)C(=O)O[C@@H]12	0.617	0.361	-0.139	-0.722	-1.2	0.964	-0.0592	-2.01 (inactive)	0.0729	-0.134	0.922	-4.85 (inactive)	-4.06 (inactive)	3.62 (inactive)	0.8	2.82 (inactive)	-0.134	-0.6	-0.791	-0.186
[N-]=[N+]=NCc1ccccc1C[C@@]1(C(=O)O)N=C(c2ccc(OCCCO)cc2)O[C@@H]1c1ccccc1N=[N+]=[N-]	0.168	-0.259	-0.0242	0.377	1.55	1.66	1.22	-1.6 (inactive)	0.521	-0.0994	1.51	-0.41 (inactive)	-1.02 (inactive)	-0.85 (inactive)	3.16	0.602 (inactive)	0.0189	0.0183	1.03	0.0316
O=C1O[C@@H](c2ccccc2)[C@@H](c2ccccc2)N2[C@@H](c3ccccc3OCCO)[C@]3(C(=O)Nc4ccc(C#CC5=CCCCC5)cc43)[C@@H](C(=O)O)[C@H]12	0.294	0.416	0.0248	0.627	1.44	0.391	1.1	-1.6 (inactive)	0.415	-0.226	1.34	2.48 (inactive)	-0.608 (inactive)	0.341 (inactive)	1.83	2.04 (inactive)	0.0748	0.269	1.05	-0.0321
O=C1C2C=CC(C(O)C(c3ccccc3)c3ccccc3)N(Nc3ccc([N+](=O)[O-])cc3)C2C(=O)N1c1ccccc1 (stereo not given)	0.141	0.311	0.138	1.16	1.64	1.84	1.27	0.117 (inactive)	1.37	-0.0994	1.38	0.384 (inactive)	1.86 (inactive)	2.85 (inactive)	3.67	-0.07 (inactive)	0.109	-0.181	1.07	0.121
CC(C)[Si](OCC[C@H]1O[C@]2(C(=O)N(Cc3ccccc3)c3ccccc32)[C@@H](C)[C@@H]1[Si](C)(C)O)(C(C)C)C(C)C	-0.143	-0.149	-0.25	0.164	-0.0407	0.676	-0.0474	0.562 (inactive)	0.292	0.0373	0.489	1.11 (inactive)	-0.259 (inactive)	1.24 (inactive)	0.414	1.05 (inactive)	-0.149	-0.139	-0.0636	-0.109
C=CC[C@]1(C(=O)NCC(O)CO)N=C(c2ccc(OCCCO)cc2)O[C@H]1c1ccccc1 (stereo not given in full)	1.28	-0.012	-0.118	-0.843	-0.502	2.14	1.25	-1.1 (inactive)	-0.0064	-0.124	0.16	-1.44 (inactive)	-0.514 (inactive)	-1.18 (inactive)	3.57	2.05 (inactive)	0.0544	-0.923	-0.898	-0.169
O=C1c2ccccc2[C@](Cc2ccccc2I)(C(=O)O)[C@H](c2ccc(CO)cc2)N1C1CCCCC1	0.007	0.297	0.0545	1.06	1.56	1.22	1.32	0.287 (inactive)	0.892	0.011	1.54	-0.602 (inactive)	-2.37 (inactive)	-0.997 (inactive)	2.56	2.51 (inactive)	0.143	0.597	1.01	0.252
COC(=O)C[C@H]1O[C@]2(C(=O)N(Cc3ccccc3)c3ccc(I)cc32)[C@@H](C)[C@@H]1[Si](C)(C)c1ccc(OC)cc1	0.224	-0.529	-0.22	0.262	-0.385	-0.121	-0.241	0.184 (inactive)	-0.145	-0.16	-0.949	0.595 (inactive)	0.676 (inactive)	1.58 (inactive)	-0.484	-0.556 (inactive)	-0.0561	-0.598	-0.625	-0.101
COC(=O)[C@@]1(Cc2ccc(OC)cc2)[C@H]2c3cc(C(=O)N(C)C)n(Cc4ccc(C)c(F)c4F)c3C[C@H]2CN1C(=O)c1ccccc1	0.372	0.251	0.162	0.315	0.498	0.57	0.964	0.803 (inactive)	0.588	0.21	0.223	1.14 (inactive)	0.491 (inactive)	0.972 (inactive)	2.84	-0.716 (inactive)	0.146	-0.268	0.797	-0.0972
CC1CC/C=C\[C@H]2OC34C=CCN(Cn5nnc6ccccc65)C(=O)[C@H]3N(C(C)CO)C(=O)[C@@H]4C2C(=O)O1 (stereo not given in full)	-0.0303	-1.38	-0.171	-0.282	-0.64	1.86	0.3	-0.389 (inactive)	-0.134	0.0373	-0.151	0.799 (inactive)	0.0528 (inactive)	0.272 (inactive)	2.22	-0.224 (inactive)	-0.144	-0.537	-0.118	-0.19
